Hits are enriched below; roughly 2.5% of the tested compounds scored in any of these assays.
Mcl1-Noxa inh = disrupts binding of human Mcl-1 to Noxa peptide | Q07820 | TR-FRET Mcl-1/Noxa peptide binding, 2 h | inhibition, % at 21.7 µM | 220,000 tested, 1.5% active | AID 1022;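 active = compounds that cut the protein-peptide binding signal by more than 50% relative to plate controls in a single-dose test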;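 note: His-tagged Mcl-1 with rhodamine Noxa BH3 peptide and terbium anti-His antibody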
Target sequence (Q07820 whole entry, looked up): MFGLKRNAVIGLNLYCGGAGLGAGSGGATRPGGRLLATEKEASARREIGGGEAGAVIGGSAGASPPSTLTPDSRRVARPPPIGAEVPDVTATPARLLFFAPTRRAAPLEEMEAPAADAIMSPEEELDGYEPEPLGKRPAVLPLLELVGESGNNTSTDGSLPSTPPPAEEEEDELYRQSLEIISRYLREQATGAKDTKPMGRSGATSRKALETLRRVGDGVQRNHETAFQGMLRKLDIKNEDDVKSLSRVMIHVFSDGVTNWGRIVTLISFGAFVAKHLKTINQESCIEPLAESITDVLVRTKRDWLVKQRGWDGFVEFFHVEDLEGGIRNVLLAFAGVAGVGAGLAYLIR
Mcl1-Bid inh = disrupts binding of human Mcl-1 to Bid peptide; Q07820; TR-FRET Mcl-1/Bid-Dy647 peptide binding, 1536-well; inhibition, % at 21.7 µM; 220,000 tested, 0.97% active;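 active = compounds that cut the binding signal by more than half at the single screening dose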;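 note: His-tagged Mcl-1 with europium anti-His antibody binding Bid BH3 peptide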
14-3-3 Bad inh = disrupts binding of bovine 14-3-3 zeta to phospho-Bad peptide; P63103; TR-FRET 14-3-3zeta/Dy647-pBad peptide displacement, 1 h; inhibition, % at 21.7 µM; 220,000 tested, 0.71% active; AID 781;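 active = inhibition above about 70%, limit read from the data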
Target sequence (P63103 whole entry, looked up): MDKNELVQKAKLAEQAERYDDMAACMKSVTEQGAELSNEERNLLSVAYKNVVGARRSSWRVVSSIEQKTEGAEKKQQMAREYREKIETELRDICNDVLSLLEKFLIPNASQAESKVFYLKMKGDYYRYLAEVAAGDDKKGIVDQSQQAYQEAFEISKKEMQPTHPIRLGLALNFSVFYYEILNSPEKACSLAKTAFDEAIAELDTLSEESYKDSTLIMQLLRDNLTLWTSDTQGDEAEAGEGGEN
MCL1 BIM primary = inhibitors of human MCL1 binding to BIM-BH3 peptide. Q07820. GST-MCL1 / FITC-Bim-BH3 fluorescence polarization. inhibition, % at 10.9 µM. 320,000 tested, 0.68% active. AID 2057;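 active = inhibition above the mean inhibition of all tested compounds plus 3 SD, set per campaign, cut at about 40% in these data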;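 note: higher means more loss of mP so more displacement of Bim peptide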
Mcl-1 Bim block = disrupts Bim peptide binding to human Mcl-1 | Q07820 | Bead-based flow cytometry, Bim peptide-Mcl-1 binding | inhibition, % at 10 µM | 190,000 tested, 0.1% active | AID 1009; in the data active = inhibition above about 40%
Each line names hits and unclear results; the compound was inactive in the other large screens; [ ] = another dose, or the depositor's remark.

O=C(CCS(=O)(=O)c1ccccc1)Nc1ccccc1-c1nc2ccccc2s1	Mcl1-Bid inh 75
CCOc1ccc(OCC)c(NC(=O)CSc2nnc(-c3cccnc3)o2)c1	none
COCCCNC(=O)C1CCCCN1S(=O)(=O)c1ccc(F)cc1 (configuration not stated)	none
CCOc1ccccc1N1CCN(C/C=C/c2ccc(N(C)C)cc2)CC1	14-3-3 Bad inh 78[fluorescence artefact?]
COC(=O)c1c(NC(=O)CC2Nc3cc(C)c(C)cc3NC2=O)sc(C)c1C (configuration not stated)	Mcl1-Noxa inh 64, Mcl1-Bid inh 62
CCN(CC)c1ccc(NC(=O)c2cc(Cl)ccc2OC)cc1	Mcl1-Noxa inh 66
O=C(N/N=C/c1cccnc1)c1ccc(O)cc1	none (no result: Mcl1-Noxa inh, Mcl1-Bid inh, 14-3-3 Bad inh, Mcl-1 Bim block)
O=C(Nc1ccncc1)c1sc2ccccc2c1Cl	none
Cc1cc(C)cc(NS(=O)(=O)c2ccc3[nH]cc(C(=O)NCc4ccco4)c(=O)c3c2)c1	none
NC(=O)c1c(N)sc2c1CCCCC2	none (no result: 14-3-3 Bad inh)
CCN(CC(=O)N(CC(C)C)c1c(N)n(CC(C)C)c(=O)[nH]c1=O)Cc1nc2ccccc2c(=O)[nH]1	none (no result: Mcl-1 Bim block)
O=C(N/N=C/c1ccc(Br)s1)c1ccc([N+](=O)[O-])cc1	14-3-3 Bad inh 71.0
COc1ccc(-n2c(SCC(=O)O)nc3sc4c(c3c2=O)CCCC4)cc1	none (no result: Mcl1-Noxa inh, Mcl1-Bid inh, 14-3-3 Bad inh, Mcl-1 Bim block)
COc1cc(/C=N/NC(=O)CN(Cc2ccco2)S(=O)(=O)c2ccccc2)ccc1O	Mcl-1 Bim block 45
CCNc1ccc(Br)cc(C(=O)/C=C/c2c(Cl)cccc2Cl)c1=O	Mcl1-Noxa inh 102.3, 14-3-3 Bad inh 83.5[fluorescence artefact?]
O=C(Nc1ccc(S(=O)(=O)Nc2nccs2)cc1)c1cc(-c2ccccc2Cl)nc2ccccc12	Mcl1-Bid inh 99
CN(C)c1ccc(/C=N/NC(=O)c2ccccc2)cc1	none
COc1ccc(N2CCN(c3ncnc4c3[nH]c3ccccc34)CC2)cc1	none
C=CCc1ccccc1OCCNCCCOC	Mcl1-Bid inh 84
O=C(c1ccc2ccccc2c1)N1CCN(c2ccccn2)CC1	none (no result: Mcl1-Noxa inh, Mcl1-Bid inh, 14-3-3 Bad inh, Mcl-1 Bim block)
CCn1c(=O)n(CC)c2cc(S(=O)(=O)N3CCC(c4ccccc4)CC3)ccc21	none
O=C(Nc1ccc2c(c1)OCCO2)c1cccc(Cl)c1Cl	none (no result: Mcl1-Noxa inh, Mcl1-Bid inh, 14-3-3 Bad inh, Mcl-1 Bim block)
O=C(c1cccs1)N1CCN(CCCc2ccccc2)CC1	14-3-3 Bad inh 72
O=C(CCCN1C(=O)c2cccc3cccc(c23)C1=O)N1CCN(c2ccccc2O)CC1	Mcl1-Noxa inh 55.1
COc1ccc2c(c1)O[C@H](c1ccc3c(c1)OCO3)[C@@H](OC(=O)N[C@H](C)C1CCCCC1)C2=O	14-3-3 Bad inh 92.4
O=Cc1ccc2oc3nc4n(c(=O)c3c(=O)c2c1)CCCS4	Mcl1-Noxa inh 73
COc1ccc(CN2CCN(C(=O)c3ccco3)CC2)cc1OCc1ccccc1	14-3-3 Bad inh 84
CC(=O)N1CCN(c2ncnc3sc(-c4ccccc4)cc23)CC1	none
CSc1ccccc1OCc1cc(C(=O)NCCCn2nc(C)cc2C)no1	none (no result: Mcl1-Noxa inh, Mcl1-Bid inh, 14-3-3 Bad inh, Mcl-1 Bim block)
Cn1c(N)c(C(=O)Nc2ccc3ccccc3c2)sc1=S	Mcl1-Noxa inh 66
CC(C)c1cc[n+](-c2nc([O-])sc2C=O)cc1	MCL1 BIM primary 45
COc1ccc(-c2nn3c(-c4ccco4)nnc3s2)cc1OC	none (no result: 14-3-3 Bad inh)
COc1ccc(/C=N/Nc2nonc2N)cc1OC	none
Cc1ccc([N+](=O)[O-])cc1N=Cc1ccc(Br)s1	14-3-3 Bad inh 73.5
NC(=O)CSc1nnc(-c2cccc(S(=O)(=O)N3CCCCC3)c2)o1	14-3-3 Bad inh 84.5 (no result: Mcl-1 Bim block)
CN1CCN(c2ccc([N+](=O)[O-])cc2/C=N/NC(=O)c2ccc(F)cc2)CC1	Mcl1-Noxa inh 74.6 (no result: MCL1 BIM primary)
O=C(OC1CCCCC1=O)c1ccc(F)c(S(=O)(=O)N2CCOCC2)c1 (configuration not stated)	none (no result: Mcl1-Noxa inh, Mcl1-Bid inh, 14-3-3 Bad inh, Mcl-1 Bim block)
CCNC(=S)N1CCC(C(=O)c2ccc3c(c2)OCCO3)CC1	none
O=C(CCCN1CCC(C(=O)c2ccc(F)cc2)CC1)c1ccc(F)cc1	none (no result: Mcl1-Noxa inh, Mcl1-Bid inh, 14-3-3 Bad inh, Mcl-1 Bim block)
O=C(c1ccncc1)N1CCN(C2CCC(c3ccccc3)CC2)CC1 (configuration not stated)	none (no result: Mcl-1 Bim block)
Cc1cc(NC(=O)CSc2ncc(CO)n2Cc2ccc(F)cc2)no1	none (no result: Mcl1-Noxa inh, Mcl1-Bid inh, 14-3-3 Bad inh, Mcl-1 Bim block)
CCOc1ccc(N2C(=O)CC(/C=C3/N(C)c4ccccc4C3(C)C)C2=O)cc1 (configuration not stated)	none
O=C(CSCc1ccccc1)Nc1cccc(C(=O)Nc2ccccc2C(=O)O)c1	none
NCCSc1c(-c2ccccc2)[nH]c2ccccc12	none
CCCCN(CC)CCCNC(=O)c1cn(CC)c2ccc(S(=O)(=O)N3CCc4ccccc4C3)cc2c1=O	none
CCS(=O)(=O)N1Cc2ccccc2CC1C(=O)OCC(=O)N(C(C)C)C(C)C (configuration not stated)	Mcl1-Noxa inh 69.6
COc1ccc(CN2C(=O)NC3(CCCc4ccccc43)C2=O)cc1F (configuration not stated)	none
Oc1ccc(N2CCN(c3ncnc4sc(-c5ccccc5)cc34)CC2)cc1	Mcl1-Noxa inh 87 (no result: MCL1 BIM primary)
COn1c(C)c(C)c2c3nonc3ccc21	14-3-3 Bad inh 95 (no result: MCL1 BIM primary, Mcl-1 Bim block)
COc1cc(NC(=O)Cc2cccs2)c(C(=O)O)cc1OC	none
CCC1CSC(Nc2ccc(C(=O)/C=C/c3ccc(OC)c(OC)c3)cc2)=N1 (configuration not stated)	Mcl1-Noxa inh 68
COc1cccc(CNc2nc3ccc(C)cc3n3cnnc23)c1	Mcl1-Bid inh 97.8 (no result: Mcl-1 Bim block)
Cc1ccc(C(=O)OCC(=O)Nc2ccc3c(c2)OCO3)cc1S(=O)(=O)N1CCOCC1	none
COc1cccc(C(=O)N2CCN(C3CCC(c4ccccc4)CC3)CC2)c1OC (configuration not stated)	Mcl1-Bid inh 54.8
CCc1ccccc1NS(=O)(=O)c1ccc2[nH]cc(C(=O)NCC3CCCO3)c(=O)c2c1 (configuration not stated)	Mcl1-Noxa inh 72, Mcl1-Bid inh 59
CN(C)S(=O)(=O)c1ccc(C(=O)NCC(=O)N/N=C/c2ccccc2)cc1	none
Cc1nc(NC(=O)c2ccco2)sc1-c1csc(Nc2ccc(Cl)cc2)n1	Mcl1-Noxa inh 62
CN(C(=O)c1cccc(NC(=O)Cc2ccccc2)c1)c1ccccc1	none (no result: Mcl1-Noxa inh, Mcl1-Bid inh, 14-3-3 Bad inh, Mcl-1 Bim block)
CCNc1cc(N2CCOCC2)nc(SC)n1	none
Cc1ccc(C)c(N(CC(=O)N/N=C/c2ccc(-c3ccc([N+](=O)[O-])cc3)o2)S(=O)(=O)c2ccccc2)c1	none
O=C(O)CC[C@@H](C(=O)O)N1C(=O)c2ccccc2C1=O	none (no result: Mcl-1 Bim block)
COc1cc(NC(=O)CCCNC(=O)c2ccc(Cl)cc2)cc(OC)c1	none (no result: Mcl1-Noxa inh, Mcl1-Bid inh, 14-3-3 Bad inh, Mcl-1 Bim block)
O=C1NN(c2ccc(Cl)cc2)C(=O)/C1=C\c1ccc(-c2cccc(C(=O)O)c2)o1	Mcl1-Noxa inh 81 (no result: MCL1 BIM primary)
O=C(Nc1cccc(-c2cn3cccnc3n2)c1)c1ccc2c(c1)OCO2	Mcl1-Noxa inh 57
COc1ccc(/C=N/Nc2nonc2N)cc1	Mcl1-Noxa inh 61
COc1ccc(C(=O)N2c3ccccc3CC2C)cc1OC (configuration not stated)	Mcl1-Noxa inh 74.3
CC1CCCCN1CC(=O)Nc1ccc(N2CCCCCC2)cc1 (configuration not stated)	Mcl1-Noxa inh 58
CCN1CCCc2cc(CN(CCN3CCOCC3)C(=S)Nc3cc(F)cc(F)c3)ccc21	Mcl1-Noxa inh 60
COc1ccc(-n2nc3cc(N)c(Br)cc3n2)cc1	none (no result: Mcl1-Noxa inh, Mcl1-Bid inh, 14-3-3 Bad inh, Mcl-1 Bim block)
COc1cc(/C=C2/SC(=S)N(Cc3ccccc3)C2=O)ccc1OS(C)(=O)=O	none (no result: Mcl1-Noxa inh, Mcl1-Bid inh, 14-3-3 Bad inh, Mcl-1 Bim block)
Cc1ccc(C(CCN(Cc2ccccc2)C(=O)c2ccco2)c2ccco2)cc1 (configuration not stated)	none
CCOC(=O)c1c(C)[nH]c(C(=O)CN2CCOCC2)c1C	none
CC(=O)N=c1c(C#N)cc2c(=O)n3cccc(C)c3nc2n1CCCOC(C)C	none (no result: Mcl-1 Bim block)
